According to PubChem BioAssay AID411 (National Center for Advancing Translational Sciences (NCATS), 2007):
Values joined by “and” are separate entries in the source; they are usually repeats but may differ in a detail not shown here. Equal entries are not always repeated. Among all 72,000 compounds or so, about 1,600 (2.2%) were called active. Where a call stands in place of a potency, no number is given. This is one part of a sample in which actives are shown more often than they occur. A number with no mark means an inactive call. Calls follow the shape of the dose curve; as a rule, active = well fitted inhibition curve with a large enough effect; inconclusive = small, poorly fitted or top-dose-only effect; inactive = flat fitted curve, though single readings scatter.

What follows are molecules tested against Luciferin 4-monooxygenase (Photinus pyralis) (UniProt P08659) (assay: qHTS Assay for Inhibitors of Firefly Luciferase). Conditions: purified firefly luciferase, luminescence, 8 min; series mostly up to 57.1 µM.
Luciferin 4-monooxygenase (Photinus pyralis), sequence (P08659 whole entry, looked up): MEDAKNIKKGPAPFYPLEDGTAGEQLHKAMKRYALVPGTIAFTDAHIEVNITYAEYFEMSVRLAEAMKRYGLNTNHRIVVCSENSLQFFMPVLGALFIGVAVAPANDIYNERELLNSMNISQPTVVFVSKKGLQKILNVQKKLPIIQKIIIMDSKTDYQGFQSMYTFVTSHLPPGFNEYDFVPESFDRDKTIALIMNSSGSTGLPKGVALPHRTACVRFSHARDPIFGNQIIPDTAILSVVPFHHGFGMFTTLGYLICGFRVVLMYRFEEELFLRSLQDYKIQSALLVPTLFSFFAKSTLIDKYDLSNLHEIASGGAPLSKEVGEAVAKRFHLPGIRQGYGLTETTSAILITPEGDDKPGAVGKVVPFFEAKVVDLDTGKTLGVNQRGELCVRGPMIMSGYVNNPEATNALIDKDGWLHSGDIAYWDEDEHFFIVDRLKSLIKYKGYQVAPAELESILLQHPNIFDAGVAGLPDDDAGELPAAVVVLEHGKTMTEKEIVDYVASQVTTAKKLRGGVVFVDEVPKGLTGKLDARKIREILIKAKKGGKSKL
In short: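 Compounds were tested as concentration series (qHTS) against purified P. pyralis luciferase with luciferin and 10 uM ATP in 50 mM imidazole pH 7.2, 50 mM KCl, 7 mM MgCl2, 0.01% Tween 20, 0.05% BSA. Luminescence was read after 8 min at ambient temperature.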
Also: nearly all actives have a fitted effect of over 40% in size.
Potency is read from the fitted curve at half-maximal effect.

Compound	activity change, negative = inhibition	Potency
C=CCn1c(SCn2nnc3ccccc3c2=O)nnc1-c1ccc(Cl)cc1	–	inactive
CCOC(=O)c1nnn(-c2nonc2OC)c1-c1ccccc1	–	inactive
CCCCN(CCCC)CCC(O)c1cc2c(Cl)cc(Cl)cc2c2cc(C(F)(F)F)ccc12 (configuration not stated)	–	inactive
COc1ccc(-n2ncc3c(N4CCCc5ccccc54)ncnc32)cc1	–	12.6 µM (active)
CCOc1cc2c(cc1OCC)C(C(=O)O)C(c1ccc(OC)c(O)c1)N(C)C2=O (configuration not stated)	–	inactive
O=C(NCCCNCc1ccccc1)c1ccc(/C=N/O)nc1	–	inactive
O=C(Nc1ccncc1)c1cc2ccccc2o1	–	20 µM (active)
Cc1ccc(C(=O)N2CCCCCC2)cc1Br	–	inactive
c1ccc(Nc2nc(-c3ccncc3)cs2)nc1	–	7.94 µM (active)
O=C(Nc1ccc(Oc2ccccc2)cc1)c1ccco1	–	15.8 µM (active)
CN(c1ccc(C(=O)NCCC2=CCCCC2)cc1)S(C)(=O)=O	–	inactive
CCOc1ccc(N=C2SC(C(=O)O)CC(=O)N2C)cc1 (configuration not stated)	–	inactive
COc1ccc(Br)c2c1C[C@H](C(=O)O)CC2	3.64% [at 11.4 µM]	–
COCCCNC(=O)CSc1nc2ccc(N3CCOCC3)cc2c(=O)n1CCc1ccccc1	–	inactive
CCOc1cc(NC(=O)c2ccco2)c(OCC)cc1NC(=O)COc1ccccc1	–	inactive
CCOC(=O)C1C(=O)NC(N2CCN(c3ccccc3)CC2)=NC1c1ccco1 (configuration not stated)	–	inactive
CCOc1ccc(OCc2ccc(C(=O)Nc3cccc(C)n3)o2)cc1	–	inactive
COc1ccc(NC2CC(=O)N(C)C2=O)cc1 (configuration not stated)	2.41% [at 25.5 µM]	–
Cc1ccnc(N2CCCC(C(=O)Nc3cc(F)ccc3C)C2)n1 (configuration not stated)	–	inactive
COC(=O)c1ccc(NC(=O)C(C)N2C(=O)c3ccccc3C2=O)cc1 (configuration not stated)	–	inactive
O=C1C[C@@H](O)[C@@H](O)[C@H]2[C@@H]3C(=O)N(Cc4ccc5c(c4)OCO5)C(=O)[C@@H]3CC[C@H]12	1.52% [at 11.4 µM] and -0.708% [at 11.4 µM]	–
Cc1ccc2oc(=O)c3cnn(CC(=O)N4CCCCCC4)c3c2c1	–	inactive

Compound	activity change, negative = inhibition	Potency
COC(=O)c1sc(NC(=O)c2csc3c2CCCC3)nc1C	–	10 µM (active)
O=C(Oc1ccc(-c2nc(-c3ccccn3)no2)cc1)c1ccccc1	–	2.51 µM (active)
CC(NCCO)C(=O)C12CC3CC(CC(C3)C1)C2 (configuration not stated)	–	inactive
O=C(O)C1CCN(c2ncnc3ccc(-c4ccccc4C(F)(F)F)cc23)CC1	0.203% [at 2.29 µM]	–
CCc1cc2c(=O)c(-c3ccon3)c(N)oc2cc1OC	–	3.98 µM (active)
CC(C)(C)NC(=O)c1cc(NC(=O)c2ccco2)cc(NC(=O)c2ccco2)c1	–	inactive
C[N+](C)(C)CCCCCNCC12CC3CC(CC(C3)C1)C2	–	inactive
CC(C)C(=O)N1CCN(c2nc(-c3ccccc3)c3c(c2C#N)CC(C)(C)OC3)CC1	–	inactive
CC1CCC(NC(=O)c2ccc(N3CCCC3=O)cc2)CC1 (configuration not stated)	–	inactive
Cc1cc(C)c2c(n1)nn1c(N3CCOCC3)cc(C)nc21	–	inactive
CCCC(=O)Nc1cccc(-c2cn3ccsc3n2)c1	–	15.8 µM (active)
CCOc1cc(C)c(Cl)cc1S(=O)(=O)n1nnc2ccccc21	–	inactive
O=C(Nc1ccc(Cl)cn1)Nc1cccs1	–	inactive
O=C(Oc1ccccc1)c1ccc2nccnc2c1	–	inactive
O=C(O)c1ccc(NC(=O)c2cccs2)cc1	–	inactive
CCOc1ccc(N2C(=O)CC(N(O)c3ccccc3)C2=O)cc1 (configuration not stated)	–	inactive
CCOc1ccc(-c2nnn(CC(=O)N3CCN(c4ccc(F)cc4)CC3)n2)cc1OCC	–	inactive
Cc1c(S(=O)(=O)O)ccc(N=Nc2c(O)c(C(=O)O)cc3ccccc23)c1Cl	-2.84% [at 11.4 µM]	–
CC(=O)N1CSCC1C(=O)O (configuration not stated)	–	inactive
COC(=O)c1ccc(NC(=O)c2ccco2)cc1	–	20 µM (active)
CCOC(=O)c1[nH]c2ccc(OC)cc2c1NC(=O)N1CCOCC1	–	inactive
CC(=O)c1nc(N2C(=O)C3CC=C(C)CC3C2=O)sc1C (configuration not stated)	–	inactive

Compound	activity change, negative = inhibition	Potency
Cc1cccc(NC(=O)COc2ccccc2C)n1	–	inactive
CC(C)CNC(=O)c1cc(-c2ccc(Br)cc2)on1	–	inactive
CN(C)c1ccc(-c2nc(NCCN3CCOCC3)c3ccccc3n2)cc1	-10.7% [at 2.29 µM]	–
c1ccc(COc2nsnc2N2CCOCC2)cc1	–	inactive
O=C1C(C=NCC2CCCO2)=C(O)c2ccccc21 (configuration not stated)	–	15.8 µM (active)
COc1ccc(NC(=O)c2cccc(NC(=O)c3ccco3)c2)c(OC)c1	–	inactive
CC(C)(C)c1csc(NC2=NS(=O)(=O)c3ccccc32)n1	–	7.94 µM (active)
CCCC(=O)N(CCc1ccccc1)Cc1nc2ccccc2c(=O)[nH]1	–	inactive
O=c1c(-c2ccc(F)c(F)c2)nc2cncnc2n1-c1ccccc1	1.37% [at 11.4 µM]	–
Nc1ncc(-c2cc3ccccc3oc2=O)s1	–	12.6 µM (active)
CCc1cccc(C)c1NC(=O)CSc1nnc(-c2ccco2)n1N	–	inactive
C=CCn1c(SCc2nnc(-c3ccccc3)o2)nnc1C(O)c1ccccc1 (configuration not stated)	–	inactive
Cc1ccc(OCC(=O)Nc2ccc(-c3nnc(-c4ccco4)o3)cc2)cc1	–	inactive
COc1ccc(C(=O)Nc2cccnc2)cc1C(=O)Nc1cccnc1	1.27% [at 25.5 µM]	–
COCCNc1ccnc(-c2cccc(NS(C)(=O)=O)c2)n1	0.411% [at 2.29 µM]	–
c1ccc(-c2[nH]ncc2-c2nc3ccccc3[nH]2)cc1	–	inactive
CCCC(=O)N1c2ccc(-c3csc(N)n3)cc2CC1C (configuration not stated)	–	12.6 µM (active)
CCOc1ccc(NCCC(=O)c2ccc3c(c2)OCO3)cc1	–	inactive
CCc1nnc(NC(=O)c2cccs2)s1	–	inactive
COc1c(Br)cc2c(C)c(C(=O)N3CCOCC3)oc2c1Br	–	inactive
COc1ccc(-c2cc3ccc(OCc4nn[nH]n4)cc3oc2=O)cc1	–	3.16 µM (active)
COc1cccc(-c2nc3n(n2)C(c2ccccc2Cl)C(C(N)=O)=C(C)N3)c1 (configuration not stated)	–	inactive

Compound	activity change, negative = inhibition	Potency
Cc1ccnc(NC(=O)c2ccc(NC(=O)c3ccco3)cc2)c1	–	25.1 µM (active)
O=C(Nc1ccc2c(c1)OCCO2)c1ccncc1	–	inactive
CCN(C(=O)CSc1ncn[nH]1)c1cccc2ccccc12	–	inactive
CCN(CC)C(=O)CCC(=O)Nc1ccc(C(=O)OC)cc1	–	inactive
COc1ccccc1Nc1ncc(C(C)=O)c(C)n1	–	inactive
COc1ccccc1CNc1ccnc(-c2c(C)noc2C)n1	-0.167% [at 2.29 µM]	–
O=C(Nc1ncccn1)c1cccs1	–	inactive
CN1CCN(CC(=O)Nc2sc3c(c2C#N)CCC(C(C)(C)C)C3)CC1 (configuration not stated)	–	inactive
Cc1ccc(C(=O)COc2cccc(NC(=O)c3ccco3)c2)cc1	–	inactive
COc1ccc(OCC(=O)OCCN(C)C)cc1	–	inactive
CN1CCN(S(=O)(=O)c2ccc(NC(=O)c3ccco3)cc2)CC1	–	inactive
COC(=O)c1cn(C)c2ccc(S(=O)(=O)N3CC(C)CC(C)C3)cc2c1=O (configuration not stated)	–	inactive
CC(C)CCNC(=O)C(C)N(C(=O)Cn1nnc(-c2ccc(F)cc2)n1)C1CCCC1 (configuration not stated)	–	inactive
COc1cccc2sc(Nc3nc(C)c(C(C)=O)s3)nc12	–	5.01 µM (active)
COC(=O)c1sc(NC(=O)c2ccc(OC)cc2OC)nc1C	–	0.0794 µM (active)
CC1CCC(NS(=O)(=O)c2ccc3c(c2)n(C)c(=O)c(=O)n3C)CC1 (configuration not stated)	–	inactive
COc1ccc2[nH]c3c(=O)n(Cc4ccco4)cnc3c2c1	–	inactive
CCn1c(=N)n(CC(=O)c2cccc(OC)c2)c2ccccc21	–	inactive
COc1cccc(OC)c1C(=O)Nc1nnc(C(C)C)s1	–	inactive
c1ccc2[nH]c(-c3nc4ccccc4[nH]3)nc2c1	–	2.51 µM (active)
CCC(=O)Oc1cccc(C(=O)Nc2ccc(-c3nnc(-c4ccco4)o3)cc2)c1	–	inactive
CN1C(=O)c2ccccc2C(C(=O)NCCCN2CCCC2)C1c1c[nH]c2ccccc12 (configuration not stated)	–	inactive

Compound	activity change, negative = inhibition	Potency
Cn1nnc(NC(=O)CSc2ncn[nH]2)n1	–	inactive
COC(=O)c1cc(Cl)c(NC(=O)c2ccco2)cc1OC	–	inactive
CCOC(=O)C1C(=O)C=C(c2ccc(OC)cc2)CC1c1ccco1 (configuration not stated)	–	25.1 µM (active)
O=C(O)C1CC=CCC1C(=O)NCCc1ccccc1 (configuration not stated)	–	inactive
O=C1c2cccnc2C(Nc2ccc(S(=O)(=O)N3CCCCCC3)cc2)N1Cc1ccccc1 (configuration not stated)	–	inactive
COc1ccc2[nH]c3cc4c(=O)c5cc(OC)ccc5[nH]c4cc3c(=O)c2c1	-0.432% [at 11.4 µM]	–
COc1ccc(C2CC(c3ccccc3)Nc3ncnn32)cc1 (configuration not stated)	–	inactive
O=C(c1ccco1)N1CCC[C@@]2(CCN(Cc3nccs3)C2)C1	2.02% [at 11.4 µM]	–
CCn1ccnc1C[C@@H]1COc2ccccc2O1	–	inactive
CCN(Cc1ccncc1)C(=O)[C@@H](CO)c1ccccc1	–	inactive
COc1ccc(CCNC(=O)c2ccco2)cc1	–	inactive
CCOc1ccc(-c2nnn(CC(=O)N3CCN(c4ccc(OC)cc4)CC3)n2)cc1OCC	–	inactive
O=C(Nc1ccccc1C(F)(F)F)c1cc(-c2ccc(O)cc2)on1	–	inactive
c1ccc(-n2ncc3c(N4CCCC4)ncnc32)cc1	–	5.01 µM (active)
CN(C)CCCNc1c2c(c(C#N)c3nc4ccccc4n13)CCC2	–	inactive
C=CCSc1nc2ccccc2[nH]1	–	inactive
COc1cccc(NS(=O)(=O)c2ccc3[nH]cc(C(=O)NCCCOC(C)C)c(=O)c3c2)c1	–	inactive
CCOC(=O)c1cc2sccc2n1Cc1ccc(C#N)cc1	–	inactive
Cc1nc(-c2ccc(NC(=O)c3cccs3)cc2)cs1	–	1.26 µM (active)
